# According to PMC11062922 (Nature Chemical Biology, 2023):
# Like-named read-outs stand apart in the source and are kept apart here.
# Tests used:
# Parameters in all cases: species or system human, MV4-11 + K-562 + COLO205 + SK-N-BE2 + OVCAR-8
# FLT3 = settings: read-out: apparent Kd, n = 1
# MAPK14 = settings: read-out: apparent Kd, n = 1
# ACVR1B = settings: read-out: apparent Kd, n = 1
# ACVR1 = settings: read-out: apparent Kd, n = 1
# AURKB = settings: read-out: apparent Kd, compound concentrations: 100 nM and 1000 nM (sheet 'Samples'), n = 1
# CSK = settings: read-out: apparent Kd, n = 1
# EPHA1 = settings: read-out: apparent Kd, n = 1
# SIK2 = settings: read-out: apparent Kd, n = 1
# ACAD11 = settings: read-out: apparent Kd; compound concentrations: 100 nM and 1000 nM (sheet 'Samples'), CATDS: 8.0770900756938508E-3; n = 1
# CDKL5 = settings: read-out: apparent Kd; compound concentrations: 100 nM and 1000 nM (sheet 'Samples'), CATDS: 6.9445234986253998E-3; n = 1
# FRK = settings: read-out: apparent Kd, n = 1
# GSK3A = settings: read-out: apparent Kd; compound concentrations: 100 nM and 1000 nM (sheet 'Samples'), CATDS: 2.0180819092640301E-2; n = 1
# GSK3B = settings: read-out: apparent Kd; compound concentrations: 100 nM and 1000 nM (sheet 'Samples'), CATDS: 1.6634751009670601E-2; n = 1
# LYN = settings: read-out: apparent Kd, n = 1
# SRC = settings: read-out: apparent Kd, compound concentrations: 100 nM and 1000 nM (sheet 'Samples'), n = 1
# DYRK1A = settings: read-out: apparent Kd, compound concentrations: 100 nM and 1000 nM (sheet 'Samples'), n = 1
# DDR1 = settings: read-out: apparent Kd, n = 1
# [1] = compound concentrations:100 nM and 1000 nM (sheet 'Samples')
compound,measurement,setting,value
COc1ccc(-n2cnc3c(N)ncnc32)cc1 [SKF-97236],potency estimated from few doses,"FLT3; compound concentrations: 100 nM and 1000 nM (sheet 'Samples'), CATDS: 0.20462680651790399",598 nM
same,potency estimated from few doses,"MAPK14; compound concentrations: 100 nM and 1000 nM (sheet 'Samples'), CATDS: 0.140639496900372",1390 nM
COc1cc(Nc2ccnc3cc(-c4ccncc4)ccc23)cc(OC)c1OC.Cl [GW494610A],potency estimated from few doses,"ACVR1B; compound concentrations: 100 nM and 1000 nM (sheet 'Samples'), CATDS: 6.2055393770244598E-2",76.5 nM
same,potency estimated from few doses,"ACVR1; compound concentrations: 100 nM and 1000 nM (sheet 'Samples'), CATDS: 8.6839126385756693E-2",38.3 nM
same,potency estimated from few doses,AURKB; CATDS: 5.7571781244095399E-2,90.3 nM
same,potency estimated from few doses,"CSK; compound concentrations: 100 nM and 1000 nM (sheet 'Samples'), CATDS: 2.2928225838280001E-2",1390 nM
same,potency estimated from few doses,"EPHA1; compound concentrations: 100 nM and 1000 nM (sheet 'Samples'), CATDS: 0.10844818822907799",25.4 nM
same,potency estimated from few doses,"SIK2; compound concentrations: 100 nM and 1000 nM (sheet 'Samples'), CATDS: 2.3854628716910201E-2",1170 nM
O=C1N=C(NCc2cccs2)SC1Cc1ccc2ncccc2c1 (stereo not shown) [RO4629078-000],potency estimated from few doses,ACAD11,1250 nM
same,potency estimated from few doses,"ACVR1; compound concentrations: 100 nM and 1000 nM (sheet 'Samples'), CATDS: 8.2545547739811299E-3",1160 nM
same,potency estimated from few doses,AURKB; CATDS: 8.1625100314479202E-3,1200 nM
same,potency estimated from few doses,CDKL5,2320 nM
same,potency estimated from few doses,"CSK; compound concentrations: 100 nM and 1000 nM (sheet 'Samples'), CATDS: 1.22881462523177E-2",419 nM
same,potency estimated from few doses,"EPHA1; compound concentrations: 100 nM and 1000 nM (sheet 'Samples'), CATDS: 1.25959830755684E-2",398 nM
same,potency estimated from few doses,"FLT3; compound concentrations: 100 nM and 1000 nM (sheet 'Samples'), CATDS: 7.9273479759833908E-3",1330 nM
same,potency estimated from few doses,"FRK; compound concentrations: 100 nM and 1000 nM (sheet 'Samples'), CATDS: 9.6278136963786204E-3",738 nM
same,potency estimated from few doses,GSK3A,174 nM
same,potency estimated from few doses,GSK3B,238 nM
same,potency estimated from few doses,"LYN; compound concentrations: 100 nM and 1000 nM (sheet 'Samples'), CATDS: 9.9981449743306808E-3",670 nM
same,potency estimated from few doses,"SIK2; compound concentrations: 100 nM and 1000 nM (sheet 'Samples'), CATDS: 1.2411552216362301E-2",411 nM
same,potency estimated from few doses,SRC; CATDS: 1.3307336951607501E-2,357 nM
O=C1N=C(NCCc2cccc(Cl)c2)S/C1=C\c1ccc2ncccc2c1 [RO4509201-000],potency estimated from few doses,DYRK1A; CATDS: 6.6454923664205107E-2,945 nM
same,potency estimated from few doses,"FLT3; compound concentrations: 100 nM and 1000 nM (sheet 'Samples'), CATDS: 6.3899678732730503E-2",1060 nM
Cc1ccc(O)cc1Nc1ccnc2cc(-c3ccc(CN4CCCCC4)o3)ccc12 [GW557777X],potency estimated from few doses,"ACVR1B; compound concentrations: 100 nM and 1000 nM (sheet 'Samples'), CATDS: 2.3041961266034101E-2",60.3 nM
same,potency estimated from few doses,"ACVR1; compound concentrations: 100 nM and 1000 nM (sheet 'Samples'), CATDS: 2.9506962076646302E-2",25.6 nM
same,potency estimated from few doses,"CSK; compound concentrations: 100 nM and 1000 nM (sheet 'Samples'), CATDS: 1.5702412967624198E-2",358 nM
same,potency estimated from few doses,"DDR1; compound concentrations: 100 nM and 1000 nM (sheet 'Samples'), CATDS: 1.3388843859825601E-2",1100 nM
same,potency estimated from few doses,"FRK; compound concentrations: 100 nM and 1000 nM (sheet 'Samples'), CATDS: 4.1928462897336198E-2",9.28 nM
same,potency estimated from few doses,"LYN; compound concentrations: 100 nM and 1000 nM (sheet 'Samples'), CATDS: 1.9191353458574801E-2",128 nM
same,potency estimated from few doses,"SIK2; compound concentrations: 100 nM and 1000 nM (sheet 'Samples'), CATDS: 1.7387307110144301E-2",205 nM
same,potency estimated from few doses,SRC; CATDS: 2.30493923024673E-2,60.3 nM
O=C1N=C(NCCc2ccccn2)S/C1=C\c1ccc2ncccc2c1 [RO4508346-000],potency estimated from few doses,DYRK1A; CATDS: 0.223400824962835,127 nM
CCN(CC)CCOc1ccc(Nc2ncc3cc(-c4c(Cl)cccc4Cl)c(=O)n(C)c3n2)cc1 [SB-601273],potency estimated from few doses,ACVR1B; [1],170 nM
same,potency estimated from few doses,ACVR1; [1],218 nM
same,potency estimated from few doses,CSK; [1],838 nM
same,potency estimated from few doses,DDR1; [1],165 nM
same,potency estimated from few doses,EPHA1; [1],2.59 nM
same,potency estimated from few doses,FLT3; [1],891 nM
same,potency estimated from few doses,FRK; [1],103 nM
same,potency estimated from few doses,LYN; [1],111 nM
same,potency estimated from few doses,MAPK14; [1],678 nM
same,potency estimated from few doses,SIK2; [1],55.3 nM
same,potency estimated from few doses,SRC; CATDS: 2.2831439455092799E-2,137 nM
